Records with an inconclusive call do not appear. Values without a mark were called inactive. Calls come from the whole dose curve; as a rule, active = well fitted curve in the direction sought with a large enough effect; inconclusive = small, poorly fitted or top-dose-only effect, or another doubt; inactive = no such curve, though single readings can be large or run the other way. Residues, ends and D or L forms follow the SMILES beside them. *: point of attachment. Cbz = O=C(OCc1ccccc1)*
% is set by controls: 0 for no effect and ±100 for the full control effect.

Chain of Ferritin light chain (Equus caballus) (P02791 2-175 limits assumed): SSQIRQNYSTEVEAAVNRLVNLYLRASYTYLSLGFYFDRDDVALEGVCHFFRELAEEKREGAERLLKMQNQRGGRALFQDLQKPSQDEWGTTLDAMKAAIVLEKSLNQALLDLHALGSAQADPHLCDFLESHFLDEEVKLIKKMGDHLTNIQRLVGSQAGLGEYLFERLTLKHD

The target of the experiment is Ferritin light chain (Equus caballus) (UniProt P02791). The experiment is described as follows: qHTS Validation Assay for Identification of Novel General Anesthetics (AID 2323). The conditions noted are these: horse apoferritin, anesthetic-site fluorescent probe displacement; series mostly up to 76.9 µM; activity change, negative = inhibition: at the top concentration. From the text:
Source: NIH Chemical Genomics Center [NCGC]
Assay Submitter: Roderic Eckenhoff, University of Pennsylvania
Screening Center PI: Christopher P. Austin, NIH
Probe Development: NIH Chemical Genomics Center [NCGC]
Anesthetic development has remained a largely empirical process. There are growing concerns about the cognitive effects of known general anesthetics and acceleration of the onset of neurodegenerative disease. The compounds' toxicity and multiple specific binding targets in the mammalian brain [4] has made them less attractive as drug leads. In this assay, a GABAergic mimetic model system, apoferritin and a profluorescent 1-aminoanthracene ligand (1-AMA), was used to construct a competitive binding assay for identification of novel general anesthetics. The assay was validated for 1-AMA using other known anesthetics, such as isoflurane (CID:3763) and propofol (CID: 4943), [6].
[1] S.L. Bianchi, T. Tran, C. Liu, S. Lin, Y. Li, J.M. Keller, R.G. Eckenhoff, and M.F. Eckenhoff, Brain and behavior changes in 12-month-old Tg2576 and nontransgenic mice exposed to anesthetics. Neurobiol Aging 29 (2008) 1002-10.
[2] Z. Xie, Y. Dong, U. Maeda, R.D. Moir, W. Xia, D.J. Culley, G. Crosby, and R.E. Tanzi, The inhalation anesthetic isoflurane induces a vicious cycle of apoptosis and amyloid beta-protein accumulation. J Neurosci 27 (2007) 1247-54.
[3] P. Honegger, and J.M. Matthieu, Selective toxicity of the general anesthetic propofol for GABAergic neurons in rat brain cell cultures. J Neurosci Res 45 (1996) 631-6.
[4] M.F. Eckenhoff, K. Chan, and R.G. Eckenhoff, Multiple specific binding targets for inhaled anesthetics in the mammalian brain. J Pharmacol Exp Ther 300 (2002) 172-9.
[5] C.A. Butts, J. Xi, G. Brannigan, A.A. Saad, S.P. Venkatachalan, R.A. Pearce, M.L. Klein, R.G. Eckenhoff, and I.J. Dmochowski, Identification of a fluorescent general anesthetic, 1-aminoanthracene. Proc Natl Acad Sci U S A 106 (2009) 6501-6.
[6] W.A. Lea, J. Xi, A. Jadhav, L. Lu, C.P. Austin, A. Simeonov, and R.G. Eckenhoff, A high-throughput approach for identification of novel general anesthetics. PLoS One 4 (2009) e7150.
Three uL of reagents (free 1-AMA (50% saturated solution of 1-aminoanthracene
in PBS) in columns 3, 4 as negative control and 1-AMA/apoferritin mixture (10 uM horse-spleen apoferritin in 50% saturated 1-aminoanthracene in PBS) in columns 1, 2, 5-48) was dispensed into 1536-well Greiner black assay plates. Compounds (23 nL) were transferred via Kalypsys pintool equipped with 1,536-pin array (10 nL slotted pins, V&P Scientific, San Diego, CA). Titration of the positive control, propofol, were delivered via pin transfer from separate control plates to the 2nd column of each assay plate. The starting concentration of the control, dissolved in DMSO, was at 160 mM, followed by two-fold dilution points in duplicate, for a total of 16 concentrations. The plates were incubated for 10 min at room temperature, and then read on an EnVision HTS multilabel reader (Perkin-Elmer, Waltham, MA) (end point read, 3 min/plate) using Fura2 BFP excitation filter (380 nm, bandwidth 10 nm) and fluorescein emission filter (535 nm, bandwidth 25 nm) set. A LANCE/DELFIA dichroic mirror with a cutoff wavelength at 400 nm was used to maximize signal accuracy and strength. Vehicle-only plates, with DMSO being pin-transferred to the entire column 5-48 compound area, were inserted uniformly at the beginning and the end of each library in order to monitor for and record any shifts in the background. Activity was computed as the normalized fluorescence response relative to free 1-AMA and 1-AMA/apoferritin complex values. Concentration-effect relationships were derived by using curve fitting algorithms developed in-house (http://ncgc.nih.gov/pub/openhts/). A four parameter Hill equation was fitted to the concentration-response data by minimizing the residual error between the modeled and observed responses.
For the molecule `O=C(O)/C=C/c1cnc[nH]1`, the “activity change, negative = inhibition” value was -4.33%.
`COc1cc(C(O)CO)ccc1O` (stereo not given): the “activity change, negative = inhibition” value was -0.547%.
On to `CCCOC(=O)c1c(-c2ccccc2)nc(CC)c(C(=O)SCC)c1CCC`, for which the “activity change, negative = inhibition” value is 7.52%.
To `NC(N)=NC(N)=Nc1ccccc1` belongs -0.876%.
Under `NCC(O)C1CCCCCCC1` (stereo not given) stands 1.19%; under `O=[N+]([O-])c1cccc2cn[nH]c12`, -15.4%; under `c1ccc2nc(C3=NCCN3)ccc2c1`, -3.84%.
To `OC[C@H]1O[C@@H](n2cnc3cncnc32)[C@H](O)[C@@H]1O` belongs -0.884%; to `O=c1[nH]c2cc(Cl)ccc2c(O)c1-c1ccc(Oc2ccccc2)cc1`, 187%; to `O=C(O)Cc1c[nH]c2ccc(O)cc12`, -12%.
On to `COc1cc(C(O)C(=O)O)ccc1O` (stereo not given), for which the “activity change, negative = inhibition” value is 1.77%.
On to `COc1ccc2c(c1)c(CC(=O)O)c(C)n2Cc1ccc(Cl)cc1`, for which the “activity change, negative = inhibition” value is -17.1%.
As for `NC1CCN(O)C1=O` (stereo not given), the “activity change, negative = inhibition” value is -5.22%.
As for `NC(=O)CC[C@H](N)C(=O)O`, the “activity change, negative = inhibition” value is -4.1%.
As for `CCCc1c(OCCCOc2ccc(OCC(=O)O)cc2)ccc(C(C)=O)c1O`, the “activity change, negative = inhibition” value was -16.6%.
Under `CC1=C(C(=O)O)N2C(=O)[C@@H](NC(=O)C(N)C3=CCC=CC3)[C@H]2SC1` (stereo not given in full) stands 9.75%.
Under `c1ccc(C2CN3CCSC3=N2)cc1` (stereo not given) stands -15.2%; under `NS(=O)(=O)c1cccc2c1c([N+](=O)[O-])cc1nc(O)c(O)nc12`, 9.2%; under `CC(N)=NCCCC[C@@H](N)C(=O)O`, 3.6%.
To `CC1C(=O)N(C)C(=O)c2nc[nH]c21` (stereo not given) belongs -0.247%; to `CCN1C(=O)C=CC1=O`, -1.94%; to `CN1CCN(c2nc3cc(C(F)(F)F)ccc3n3cccc23)CC1`, 34.9%.
As to `CC(=O)C(C)=O`, the “activity change, negative = inhibition” value is -6.9%.
To `NCC(O)(CS(=O)(=O)O)c1ccc(Cl)cc1` (stereo not given) belongs -4.49%; to `CC(C)[C@H](NC(=O)OCc1ccccc1)C(=O)N[C@H](C=O)Cc1ccccc1` (Cbz-Val-Phe-aldehyde), -12.9%; to `COc1ccc2c(c1)c(CC(=O)O)c(C)n2C(=O)c1ccccc1`, -11.8%.
Under `O=C(O)C1CCCNC1` (stereo not given) stands 1.21%; under `COc1ccccc1N1CCN(CCN(C(=O)c2ccc(F)cc2)c2ccccn2)CC1`, -7.02%; under `Cc1cc2c(cc1Cl)N(C(=O)Nc1ccnc3ccccc13)CC2`, -1.8%.
Under `CN1CCCC1CCOC(C)(c1ccccc1)c1ccc(Cl)cc1` (stereo not given) stands -14.3%; under `CCN(CC)CCOC(=O)c1cc(Cl)c(N)cc1OC`, 3.4%.
Regarding `N[C@H](C(=O)O)[C@H](O)C(=O)O`, the “activity change, negative = inhibition” value is -5.06%.
Take `Nn1nnc2ccccc21`: the “activity change, negative = inhibition” value was -5.48%.
To `NCCS(=O)O` belongs 0.184%; to `NC(C(=O)N[C@@H]1C(=O)N2C(C(=O)O)=C(Cl)CS[C@H]12)c1ccccc1` (stereo not given in full), 18%.
To `Cn1c(=O)c2c(nc(/C=C/c3cccc(Cl)c3)n2C)n(C)c1=O` belongs 271%.
Under `O=C(O)c1ccccc1Nc1ccccc1` stands 0.947%; under `CCCc1c(-c2ccc(O)cc2)nn(-c2ccc(O)cc2)c1-c1ccc(O)cc1`, 10.6%; under `CC(C)NCC(O)COc1ccc(CC(N)=O)cc1` (stereo not given), 2.18%.
In the case of `O=C(O)C1=CCCNC1`, the “activity change, negative = inhibition” value was 0.88%.

For the origin of these results see PubChem BioAssay (NCATS).
